Source: the supplement of paper PMC10338343
± gives the standard deviation.

Tested on: MILI (PIWIL2) piRISC loaded with L1MC piRNA (26 nt);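 further: 1 nM active piRISC with 0.1 nM target library at 33 °C single turnover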
Assay: pre-steady-state target cleavage rate (min^-1); guide: L1MC piRNA 5'p-UAACUAAAUACUAUGCAAGCUGUAGG; higher = faster piRNA-guided slicing of the target
Conditions: auxiliary factor: 500 nM mouse GTSF1
Method in brief: (§1)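 At 33 °C in HEPES–potassium acetate buffer, a transcribed, DNA-blocked target RNA library […] was exposed for 0–8 or 0–960 min to 1 nM active affinity-purified piRISC carrying a single synthetic guide, with or without 500 nM GTSF1 partner protein. Uncleaved targets were sequenced and normalised to depth and to weakly complementary targets. With three trials pooled and k3 capped at 0.0001 min^-1, a burst-and-steady-state fit produced the pre-steady-state cleavage rate.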

Row | Sequence | pre-steady-state target cleavage rate
1 | UCCUGCUACAGCUUGCAUAGUUUUUACAAA | 0.0689 ± 0.019
2 | UCCUCCUACAGCUUCCAUAGUAUUUAGUAA | 0.0254 ± 0.011
3 | UCCUGGAUGUGCUUGCAUAGUAUUUAGAUUA | 0.0647 ± 0.016
4 | UCCUCCAUGAGCUUGCAUAGUAUUUACAAA | 0.0266 ± 0.0095
5 | UCCUGCUACAGCUUGGAUAGAAUUUAGUUA | 0.0646 ± 0.014
6 | UCCUCCUACAGCUUGCAUAGUAAAUUCAAA | 0.125 ± 0.03
7 | UCCUGGAUGAGCUUGUCAUAGUAUUUAGUUA | 0.0971 ± 0.013
8 | UCCUGCUACAGCUAGCAUAGUAUUUUGUUA | 0.244 ± 0.031
9 | UCCUGGAUGAGGAUGCAUAGUAUUUAGAAA | 0.0101 ± 0.0046
10 | UCCUCCUACAGCUUGCAAACUAUUUAGUUA | 0.0393 ± 0.0078
11 | UCCUCCUACAGCUUGCAUUAGUAUUUAGUUA | 0.0229 ± 0.0088
12 | UCCUGCUACAGCUUGCAUAGUAUUAACUUA | 0.0306 ± 0.0076
13 | UCCUCCUACUGCUUGCAUAGUAUUUAGUAA | 0.126 ± 0.017
14 | UCCUGGAACAGCUUGCAUUGUAUUUAGAUA | 0.149 ± 0.019
15 | UCCUGGAACAGCUUGCAUACUAUUUAGAUA | 0.013 ± 0.0053
16 | UCCUGCUACAGCUAGCAUAGUAUUUAGAUA | 0.151 ± 0.028
17 | UCCUCCUACAGCUUGCAUACUAUUUAGAUA | 0.0353 ± 0.01
18 | UCCUGGUACAGCUAGCAUAGUAUUUAGAUA | 0.0905 ± 0.022
19 | UCCUGCUACACCUUGCAUACUAUUUAGUUA | 0.0767 ± 0.022
20 | UCCUGGUACAGCUUGCAUAGUAAUUAGUAA | 0.212 ± 0.037

Row | Sequence | pre-steady-state target cleavage rate
21 | UCCUCCUAGAGCUUGCAUAGUAUUUUCAAA | 0.0731 ± 0.019
22 | UCCUGGAUGAGCAUGCAUAGUAUUUAGAAA | 0.121 ± 0.025
23 | UCCUGCUACAGCUUGCAUAGUAUUUCGUUA | 0.132 ± 0.033
24 | UCCUGGAUCAGCUUGCUUAGUAUUUAGAAA | 0.0821 ± 0.019
25 | UCCUGGAAGUCCUUGCAUAGUAUUUAGUAA | 0.122 ± 0.021
26 | UCCUCCUACAGCUUGCAUAGUAUAUUCAAA | 0.125 ± 0.025
27 | UCCUGGAUGUGCUUGCAUAGUAUUUGAGUUA | 0.123 ± 0.024
28 | UCCUCCUACAGCUUGCAUAGUAUUAUCUUA | 0.105 ± 0.025
29 | UCCUGGUACAGCUUGCAUAGUAUUUUCUUA | 0.0368 ± 0.016
30 | UCCUGGAUGAGCUUGCAUAGUAAUUAGUAA | 0.219 ± 0.042
31 | UCCUCCUACAGCUUGCAUAAGUAUUUAGUUA | 0.0109 ± 0.0055
32 | UCCUGGAACAGCUUGCAUAGUAUUUAGAUUA | 0.0966 ± 0.023
33 | UCCUCCUACAGCUUGCAUAGUAAUUAGUAA | 0.141 ± 0.021
34 | UCCUCCUACAGCUUGCAUAGUAUGUUAGUUA | 0.126 ± 0.022
35 | UCCUCCUACAGCUUGCAUAGUAUUAUCAAA | 0.0973 ± 0.021
36 | UCCUCCUACAGGUUGCAUAGUAUUUAGAUA | 0.123 ± 0.017
37 | UCCUCCUACAGCUUGCAAAGUAUUAAGUUA | 0.0872 ± 0.014
38 | UCCUGGAACAGCUUGCAUAGUAUUUUCAAA | 0.0774 ± 0.018
39 | UCCUCGUACAGCUUCCAUAGUAUUUAGUUA | 0.0687 ± 0.018
40 | UCCUCCUACAGCUUGGAUAGUAUUUACUUA | 0.0993 ± 0.024

Tested on: EfPiwi piRISC loaded with L1MC piRNA (26 nt)
Assay: pre-steady-state target cleavage rate (min^-1); auxiliary factor: 500 nM Ephydatia muelleri Gtsf1; guide: L1MC piRNA 5'p-UAACUAAAUACUAUGCAAGCUGUAGG; MIWI and MILI are mouse PIWI proteins and EfPiwi is from a freshwater sponge; tags in brackets are library labels; higher = faster piRNA-guided slicing of the target
Conditions: not given
Method in brief: as §1

Row | Sequence | pre-steady-state target cleavage rate
41 | UCCUGCUACAGCUUGCAUAGUUUUUACAAA | 0.00339 ± 0.0026
42 | UCCUCCUACAGCUUCCAUAGUAUUUAGUAA | 0.0037 ± 0.0018
43 | UCCUGGAUGUGCUUGCAUAGUAUUUAGAUUA | 0.00327 ± 0.0022
44 | UCCUCCAUGAGCUUGCAUAGUAUUUACAAA | 0.00312 ± 0.0024
45 | UCCUGCUACAGCUUGGAUAGAAUUUAGUUA | 0.0053 ± 0.0018
46 | UCCUCCUACAGCUUGCAUAGUAAAUUCAAA | 0.00279 ± 0.0021
47 | UCCUGGAUGAGCUUGUCAUAGUAUUUAGUUA | 0.00721 ± 0.0027
48 | UCCUGCUACAGCUAGCAUAGUAUUUUGUUA | 0.0057 ± 0.0021
49 | UCCUGGAUGAGGAUGCAUAGUAUUUAGAAA | 0.0024 ± 0.0024
50 | UCCUCCUACAGCUUGCAAACUAUUUAGUUA | 0.00937 ± 0.0039
51 | UCCUCCUACAGCUUGCAUUAGUAUUUAGUUA | 0.00479 ± 0.0038
52 | UCCUGCUACAGCUUGCAUAGUAUUAACUUA | 0.00397 ± 0.0027
53 | UCCUCCUACUGCUUGCAUAGUAUUUAGUAA | 0.00527 ± 0.0023
54 | UCCUGGAACAGCUUGCAUUGUAUUUAGAUA | 0.00313 ± 0.0017
55 | UCCUGGAACAGCUUGCAUACUAUUUAGAUA | 0.00312 ± 0.0022
56 | UCCUGCUACAGCUAGCAUAGUAUUUAGAUA | 0.00409 ± 0.0015
57 | UCCUCCUACAGCUUGCAUACUAUUUAGAUA | 0.00315 ± 0.0027
58 | UCCUGGUACAGCUAGCAUAGUAUUUAGAUA | 0.00618 ± 0.0029
59 | UCCUGCUACACCUUGCAUACUAUUUAGUUA | 0.00403 ± 0.0024
60 | UCCUGGUACAGCUUGCAUAGUAAUUAGUAA | 0.00568 ± 0.0029

Row | Sequence | pre-steady-state target cleavage rate
61 | UCCUCCUAGAGCUUGCAUAGUAUUUUCAAA | 0.00252 ± 0.0022
62 | UCCUGGAUGAGCAUGCAUAGUAUUUAGAAA | 0.00289 ± 0.0024
63 | UCCUGCUACAGCUUGCAUAGUAUUUCGUUA | 0.00379 ± 0.0018
64 | UCCUGGAUCAGCUUGCUUAGUAUUUAGAAA | 0.00269 ± 0.0022
65 | UCCUGGAAGUCCUUGCAUAGUAUUUAGUAA | 0.00346 ± 0.0028
66 | UCCUCCUACAGCUUGCAUAGUAUAUUCAAA | 0.00316 ± 0.0027
67 | UCCUGGAUGUGCUUGCAUAGUAUUUGAGUUA | 0.0118 ± 0.0069
68 | UCCUCCUACAGCUUGCAUAGUAUUAUCUUA | 0.00351 ± 0.0027
69 | UCCUGGUACAGCUUGCAUAGUAUUUUCUUA | 0.00532 ± 0.0034
70 | UCCUGGAUGAGCUUGCAUAGUAAUUAGUAA | 0.00197 ± 0.0019
71 | UCCUCCUACAGCUUGCAUAAGUAUUUAGUUA | 0.00345 ± 0.0019
72 | UCCUGGAACAGCUUGCAUAGUAUUUAGAUUA | 0.00539 ± 0.002
73 | UCCUCCUACAGCUUGCAUAGUAAUUAGUAA | 0.0063 ± 0.0029
74 | UCCUCCUACAGCUUGCAUAGUAUGUUAGUUA | 0.00459 ± 0.0021
75 | UCCUCCUACAGCUUGCAUAGUAUUAUCAAA | 0.00273 ± 0.0027
76 | UCCUCCUACAGGUUGCAUAGUAUUUAGAUA | 0.00362 ± 0.00095
77 | UCCUCCUACAGCUUGCAAAGUAUUAAGUUA | 0.00696 ± 0.0033
78 | UCCUGGAACAGCUUGCAUAGUAUUUUCAAA | 0.00233 ± 0.0023
79 | UCCUCGUACAGCUUCCAUAGUAUUUAGUUA | 0.00339 ± 0.0014
80 | UCCUCCUACAGCUUGGAUAGUAUUUACUUA | 0.00254 ± 0.0019
